Compounds with a hit are over-represented: about 5.8% of the library has one in this group of screens.
PINK1 modulator – PINK1 expression modulation; Potency, µM (top dose mostly 76.6 µM), for the others: top-dose activation (PINK1 increase), usual class: activators; PINK1 immunofluorescence, high-content cytometry, 24 h; actives 0.2% (n = 410,000); active = well fitted activation curve with a large enough effect; inconclusive = small, poorly fitted or top-dose-only effect; cell line not stated here; note: % of control where 0% means no effect; nearly all actives have a fitted effect of over 65% in size
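Stable cell line treated 24 h with compounds at 5 concentrations (CCCP controls), then fixed and immunostained for PINK1 plus nuclear and cell stains; PINK1 immunofluorescence quantified by laser-scanning microplate cytometry.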
MCF10A rereplic – DNA re-replication induction in MCF 10a cells; AID 624296; actives 2.9% (n = 350,000); Potency, µM (top dose mostly 46.1 µM), inactives show at the highest dose activity, positive = re-replication, actives largely listed as activators; MCF 10A DNA re-replication, Hoechst nuclear intensity, 48 h; note: % of control where 0% means no effect; nearly all actives have a fitted effect of over 50% in size
KB-V1 cytotox – KB-V1 MDR subline cytotoxicity. KB-V1 MDR cells viability, CellTiter-Glo, 72 h. Potency, µM (titrated, usually from 46.1 µM), actives largely listed as cytotoxic. actives 3.4% (n = 400,000). AID 1347076; note: % is set by controls: 0 for no effect and ±100 for the full control effect; nearly all actives have a fitted effect of over 60% in size
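Drug-selected KB-V1 cells, grown in DMEM lacking phenol red with 10% FBS, receive compound titrations; after three days at 37 degrees C, surviving cell ATP is quantified by CellTiter-Glo luminescence and responses normalized and curve-fitted.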
12-LOX inh – blocks human arachidonate 12S-lipoxygenase; P18054; purified 12hLO, xylenol orange hydroperoxide absorbance; Potency, µM (titrated, usually from 108 µM), for the others: at the top dose activity change, negative = inhibition, most hits filed as inhibitors; actives 1.1% (n = 580,000); note: % is set by controls: 0 for no effect and ±100 for the full control effect
Target sequence (P18054 whole entry, looked up): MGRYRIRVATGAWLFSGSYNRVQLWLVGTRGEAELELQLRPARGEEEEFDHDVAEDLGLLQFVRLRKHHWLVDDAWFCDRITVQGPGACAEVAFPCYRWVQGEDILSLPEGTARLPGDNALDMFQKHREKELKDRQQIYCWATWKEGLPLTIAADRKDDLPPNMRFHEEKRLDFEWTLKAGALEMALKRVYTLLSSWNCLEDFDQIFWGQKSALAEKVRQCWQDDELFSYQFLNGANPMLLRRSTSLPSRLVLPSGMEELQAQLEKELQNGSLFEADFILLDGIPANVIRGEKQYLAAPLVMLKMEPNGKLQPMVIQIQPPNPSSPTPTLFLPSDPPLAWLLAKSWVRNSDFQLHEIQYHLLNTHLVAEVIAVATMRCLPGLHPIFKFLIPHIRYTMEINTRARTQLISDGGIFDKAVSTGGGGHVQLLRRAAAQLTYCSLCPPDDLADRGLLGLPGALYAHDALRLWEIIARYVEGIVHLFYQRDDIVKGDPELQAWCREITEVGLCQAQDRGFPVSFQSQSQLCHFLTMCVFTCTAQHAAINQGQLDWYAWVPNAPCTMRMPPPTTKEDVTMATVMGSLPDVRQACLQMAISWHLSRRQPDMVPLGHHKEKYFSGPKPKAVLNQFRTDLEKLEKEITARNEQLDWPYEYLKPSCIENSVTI
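Hydroperoxide product was detected by ferrous iron/xylenol orange as the 573 to 405 nm absorbance ratio. Arachidonic acid at 40 uM (final) was turned over for 30 min at room temperature by 150 nM human 12hLO, pH 7.0 Hepes buffer, after 15 min compound preincubation.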
KB-3-1 tox – KB-3-1 parental cell cytotoxicity; KB-3-1 viability, CellTiter-Glo ATP luminescence, 72 h; Potency, µM (highest dose often 46.1 µM), most hits filed as cytotoxic; actives 1.4% (n = 400,000); AID 1347075; note: % is set by controls: 0 for no effect and ±100 for the full control effect; nearly all actives have a fitted effect of over 60% in size
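Luminescent ATP read-out (CellTiter-Glo) measures survival of drug-naive KB-3-1 cells after 72 h compound exposure at 37 °C. Titration series was screened from lowest to highest concentration, with DMSO vehicle plates as background controls.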
SW480 rereplic – inducers of DNA re-replication in SW480 colon cancer cells. actives 1.8% (n = 340,000). SW480 DNA re-replication, Hoechst DNA content imaging, 48 h. Potency, µM (top dose mostly 46.1 µM), inactives show at the highest dose re-replication activation, hits mostly activators; note: % of control where 0% means no effect; nearly all actives have a fitted effect of over 55% in size
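Image-based DNA-content assay: after two days of treatment, nuclei were labelled with the DNA dye Hoechst and imaged, and hits were compounds raising the count of nuclei showing high fluorescence intensity.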
An asterisk follows results filed as active; i = inactive; ? = inconclusive; / = not tested or not shown; [ ] = another dose, or the depositor's remark. Unless noted, calls come from the whole dose curve; as a rule, active = well fitted curve in the direction sought with a large enough effect; inconclusive = small, poorly fitted or top-dose-only effect, or another doubt; inactive = no such curve, though single readings can be large; an effect the other way counts as inactive or inconclusive. Potency is the fitted concentration of half-maximal effect.

SMILES | PINK1 modulator | MCF10A rereplic | KB-V1 cytotox | 12-LOX inh | KB-3-1 tox | SW480 rereplic
CCOC(=O)Nc1ccc(OC)cc1 | / | / | / | 25% | / | /
Cc1ccc(C(=O)Cn2c(C(=O)/C=C/c3ccccc3)nc3ccccc32)cc1 | -1% | 23µM* | 13µM* | -6% | ? | ?
CC(=O)N/N=C/c1c(C)[nH]n(-c2ccccc2)c1=O | 29% | -8% | ? | -24% | i | 26%
Cc1oc(-c2cccs2)nc1CC(=O)Nc1ccccc1O | / | / | / | -24% | / | /
CCNC(=S)NNC(=O)c1cc(-c2ccc(OC)cc2)nc2ccccc12 | 4% | 14% | 9.2µM* | ? | ? | /
COc1ccc(-c2c(C#N)c(N)nc3sc(C(=O)c4ccccc4)c(N)c23)cc1 | -1% | ? | 4.1µM* | 13% | i | -3%
Cc1c(CC(=O)NCCc2ccccc2)c(=O)oc2cc(O)c(Cl)cc12 | / | / | / | 1% | / | /
COc1cc2c(cc1OC)C(c1ccc(Cl)cc1)=NCC2 | 1% | 5% | i | ? | i | 11%
CCc1ccc(OCC(=O)Nc2ccc(-c3cc4ccccc4oc3=O)c(OC)c2)cc1 | 11% | -37% | ? | 3% | ? | 2.3µM*
COc1ccc(-c2sc3ccc(N4CCOCC4)cc3c2C#CC(C)(C)O)cc1 | 10% | 5% | i | ? | i | -14%
CC1=C[C@@H](CN2CCC(C(N)=O)CC2)[C@H](C(C)C)C[C@H]1Cc1nnc(-c2ccc(N(C)C)cc2)o1 | / | / | / | 48% | / | /
O=C(/C=C/c1ccccc1Cl)Nc1ccccc1 | -1% | 4% | i | 19% | i | -5%
Cc1ccc(NC(=S)c2nc3ccccc3[nH]2)cc1 | 29% | ? | 23µM* | 0% | ? | -5%
OC(c1ccccn1)(c1ccccn1)c1ccccn1 | -2% | ? | 10µM* | 20% | i | ?
COc1ccccc1NC(=O)N1CCC(N2C(=O)C3(CCCCC3)C2c2ccncc2)CC1 (centres undefined) | / | / | / | 43% | / | /
NC(=O)c1cc([N+](=O)[O-])ccc1N1CCCCC1 | -1% | 15% | i | -13% | i | -2%
Cc1nc(SCC(=O)N2CCN(c3ccccc3)CC2)c2oc3ccccc3c2n1 | -1% | ? | 21µM* | 0% | i | -6%
CC12CC(c3ccccc3O1)N(C(=O)c1ccco1)C(=S)N2c1ccccc1 (centres undefined) | -1% | 23µM* | i | 0% | i | 18%
Cc1c(N=Cc2cc(Br)cc(Br)c2O)cccc1C(=O)O | -2% | ? | ? | 50µM* | ? | -1%
COc1ccc(/C=C2\SC(=O)N(CC(=O)Nc3ccc(F)cc3)C2=O)cc1O | 0% | 26µM* | i | 0% | i | -13%
COc1ccc(CCNC(=O)CN(c2ccc(Cl)c(C(F)(F)F)c2)S(C)(=O)=O)cc1OC | / | / | / | 50% | / | /
COc1ccc(/C=C/c2cc(C(=O)O)c3ccccc3n2)cc1OC | / | / | / | 18µM* | / | /
COc1ccc(CCNC(=O)c2ccc3ccccc3n2)cc1OC | -1% | 22% | i | -10% | ? | -6%
NC(=O)C1(N2CCCCC2)CCN(CC(=O)Nc2ccc(Oc3ccccc3)cc2)CC1 | 1%[38.3 µM] | 3% | 13µM* | -28% | ? | 7%
O=C(NCc1ccc(Cl)cc1Cl)C1CCN(S(=O)(=O)c2ccc3c(c2)OCCCO3)CC1 | 2% | -3% | 3.3µM* | -15% | ? | -255%
SMILES | PINK1 modulator | MCF10A rereplic | KB-V1 cytotox | 12-LOX inh | KB-3-1 tox | SW480 rereplic
Cc1cccc(NC(=O)c2cc(NC(=O)C3CCCCC3C(=O)O)ccc2N2CCCCC2)c1 (centres undefined) | -8%[38.3 µM] | 15µM* | i | -15% | i | 3%
CCCc1nnc(NC(=O)c2cc(-c3ccc4c(c3)OCCO4)on2)s1 | / | / | / | 5% | / | /
Cc1cccc(/C=N/NC(=O)c2cc(-c3cccnc3)nc3ccccc23)c1 | 1% | 4% | i | -9% | i | -5%
Cc1ccc(Sc2nnc(Cc3ccccc3)c3ccccc23)cc1 | 7%[38.3 µM] | ? | ? | ? | i | ?
Cc1cccc(N2CCN(C(=O)c3ccc(S(=O)(=O)N(C)c4ccccc4)cc3)CC2)c1C | 0% | 5.2µM* | 23µM* | -17% | ? | 10µM*
COc1ccc(NC(=O)CSc2nc3sc(C)c(C)c3c(=O)n2Cc2ccco2)cc1 | 21%[38.3 µM] | 15µM* | ? | 25% | i | ?
O=C([C@H]1C[C@H](Oc2ccccc2)CN1C(=O)COc1ccc(F)cc1)N1CCOCC1 | / | / | / | 20% | / | /
NC(=S)N=Nc1c(O)n(CCCl)c2ccc(Cl)cc12 | 2% | -3% | 13µM* | -5% | ? | 13%
Cc1ccc(C)c2nc3sc(C(=O)N4CCOCC4)c(N)c3cc12 | 2% | ? | ? | ? | ? | ?
COc1ccc2c(C)c(CC(=O)Nc3cccc(Cl)c3)c(=O)oc2c1 | / | / | / | 5% | / | /
Cc1oc2c(c1C(=O)NCc1ccncc1)CN(Cc1cccc(F)c1)CC2 | / | / | / | -5% | / | /
COc1ccccc1C(c1nnnn1C(C)(C)C)N1CCCc2ccccc21 (centres undefined) | 1% | -10% | 23µM* | 326% | ? | ?
CC(=O)c1ccc(NC(=O)CSC2=C(C#N)C(c3ccccc3C)C3=C(CCCC3=O)N2)cc1 (centres undefined) | / | / | / | -53% | / | /
Cc1ccc2[nH]c(-c3ccccc3)c(C)c2c1 | / | / | / | -24% | / | /
CCCCOC(=O)c1cc(-c2ccc(/C=N/n3cnnc3)o2)ccc1Cl | 3% | -3% | 18µM* | -5% | i | 2%
Cc1ccc(Cn2ncc3c(N4CCN(Cc5ccc(Cl)cc5)CC4)ncnc32)cc1 | 5% | ? | 2.6µM* | -31% | ? | 11%
CCOC(=O)C1C(=O)C(C(C)=O)C(=O)CC1CC(C)SCC (centres undefined) | / | -6% | 21µM* | -9% | i | -13%
CC(=O)c1ccc(-c2cnc3c(NC=O)cc(-c4cccc(C(=O)N(C)C)c4)cn23)cc1 | 2% | / | i | -5% | i | /
CN(C)/C=C/C(=O)c1ccc(Cl)cc1 | -1%[38.3 µM] | 18µM* | i | 16µM* | i | -1%
O=[N+]([O-])c1ccc(O)c(C=Nc2ccc3nc(-c4ccccc4)[nH]c3c2)c1 | 0% | ? | i | 14% | i | 0%
CCOc1cc(/C=C/C(=O)c2ccc(Cl)c(Cl)c2)ccc1O | / | / | / | 6.3µM* | / | /
